The target of test [1] is Cell division control protein 42 homolog (Homo sapiens) (UniProt P60953). The experiment in a line: activated mutant Cdc42 GTP-binding inhibitors, dose response, biochemical, multiplex bead flow cytometry, Bodipy-FL-GTP (AID 1333;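 active = fitted half-maximal concentration within the tested dose range, moderate curve steepness, a statistically real signal drop, and little compound fluorescence or tag-binding interference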). Background: Flow cytometry measures light scatter and fluorescence of single cells or particles in a stream.
Chain of Cell division control protein 42 homolog (Homo sapiens) (P60953 whole entry, looked up): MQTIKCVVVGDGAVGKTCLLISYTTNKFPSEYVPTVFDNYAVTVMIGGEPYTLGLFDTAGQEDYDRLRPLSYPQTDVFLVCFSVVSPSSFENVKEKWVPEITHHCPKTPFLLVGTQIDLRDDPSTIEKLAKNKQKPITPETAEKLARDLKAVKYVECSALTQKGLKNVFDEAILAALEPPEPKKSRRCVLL
For test [2] the target is unchanged. Kind of test: wildtype Cdc42 GTP-binding inhibitors, dose response, biochemical, multiplex bead flow cytometry, Bodipy-FL-GTP (AID 1334;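 active = fitted half-maximal concentration within the tested range, moderate curve steepness, significant signal drop, and little compound fluorescence or bead-linkage interference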). The note with it: bead-based flow cytometry, Bodipy-FL-GTP binding to GST-Cdc42; at 100 µM (top of the series) unless noted.
In test [3] the target is GTPase HRas (Homo sapiens) (UniProt P01112). Kind of test: inhibitors of GTP binding to wildtype Ras, dose response, biochemical, multiplex bead flow cytometry (AID 1335). The note with it: bead-based flow cytometry, Bodipy-GTP binding to GST-Ras; at 100 µM (top of the series) unless noted.
Chain of GTPase HRas (Homo sapiens) (P01112 whole entry, looked up): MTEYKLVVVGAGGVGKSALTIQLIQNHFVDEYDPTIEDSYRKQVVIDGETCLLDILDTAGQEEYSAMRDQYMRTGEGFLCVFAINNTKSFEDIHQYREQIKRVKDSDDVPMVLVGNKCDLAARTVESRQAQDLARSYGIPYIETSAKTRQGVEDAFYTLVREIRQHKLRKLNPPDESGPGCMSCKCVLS
Test [4] concerns Ras-related protein Rab-7a (dog), GTP binding. The experiment in a line: Rab7 GTP binding inhibitors, potency, dose response, biochemical, wildtype, multiplex bead flow cytometry (AID 1336; call rule not given here).
The target in test [5] is Ras-related C3 botulinum toxin substrate 1 (Homo sapiens) (UniProt P63000). The experiment in a line: wildtype Rac1 GTP binding inhibitors, dose response, biochemical, multiplex bead flow cytometry (AID 1340;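 active = dose curve with midpoint inside tested range, moderate steepness, plateau gap beyond fit error, low compound glow and bead-link interference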). The note with it: GST-Rac1 beads, Bodipy-FL-GTP binding; at 100 µM (top of the series) unless noted.
Test [6] concerns the target GTPase HRas (Homo sapiens) (UniProt P01112). Kind of test: activated Ras mutant GTP binding inhibitors, dose response, biochemical, multiplex bead flow cytometry (AID 1341;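 active = dose-response curve with midpoint inside the tested range, moderate steepness, significant amplitude and little compound fluorescence or bead-attachment interference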;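 also: GST-tagged constitutively activated Ras mutant immobilized on beads and multiplexed with other GTPases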).

For part of these data: Potency and affinity values are given separately. The source made the active and inactive calls.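 The calls were made as follows, unless noted: active = fitted half-maximal concentration within 10 nM to 100 µM, steepness 0.5 to 2, significant signal drop, low assay interference; inactive = the rest.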

As to `COc1cccc(N=Nc2c(N)[nH]n3c(=O)c4c(nc23)CCCC4)c1`, the compound was classed as inactive in test [1], in test [4] and in test [6]. Moreover, the fluorescence, percent of control (lower = inhibition) in test [2] was 29.6%. In test [3], this compound displayed a GTP binding, percent of control of 66.9%. The GTP binding signal, raw median fluorescence (lower = inhibition) (MCF (arbitrary fluorescence units)) in test [5] turned out to be 151.

Take `O=C(O)C1(NCc2ccccc2Cl)CCCCC1`: the compound was classed as inactive in test [1], in test [4] and in test [6]. Further, the fluorescence, percent of control (lower = inhibition) in test [2] worked out at 66%. In test [3], the GTP binding, percent of control turned out to be 91.3%. The GTP binding signal, raw median fluorescence (lower = inhibition) (MCF (arbitrary fluorescence units)) in test [5] was determined as 34.5.

`NC1=NC(=O)/C(=C\c2ccc(O)c([N+](=O)[O-])c2)S1`: the compound was called inactive in test [1], in test [4] and in test [6]. Also, the fluorescence, percent of control (lower = inhibition) in test [2] worked out at 26.8%. Also, in test [3], the GTP binding, percent of control stood at 58.3%. In addition, the GTP binding signal, raw median fluorescence (lower = inhibition) (MCF (arbitrary fluorescence units)) in test [5] is 116.

These data come from PubChem BioAssay.
